Data from PubChem BioAssay (EPA / NIEHS).
Calls of active or inactive are those of the source. Rule for the calls: active = hit-call score of the fitted dose curve at least 0.9, where 1 is the maximum; inactive = score below 0.9.

Tests used:
Details in all cases: mRNA level, 48 h; actives raise or lower the signal
CYP2C9 (gene 1559) = experiment: LTEA_HepaRG_CYP2C9: Life Technologies and Expression Analysis (LTEA) Assay for CYP2C9 using HepaRG (AID 2283484)
How it was run: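 HepaRG, 48 h dosing, 8-pt half-log series, top 100 uM, 0.5% DMSO vehicle. Read-out: CYP2C9 transcript by TaqMan qRT-PCR, housekeeping-normalized (ACTB/GAPDH/POLR2A). Gain or loss fitted vs DMSO baseline.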

CYP2E1 (gene 1571) = experiment: LTEA_HepaRG_CYP2E1: Life Technologies and Expression Analysis (LTEA) Assay for CYP2E1 using HepaRG (AID 2283485)
How it was run: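 CYP2E1 transcript was measured by TaqMan qRT-PCR in human HepaRG cultures after 48 h chemical exposure (top 100 uM, half-log steps, 0.5% DMSO vehicle). Housekeeping-gene normalization; gain or loss fitted relative to DMSO baseline.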

CYP4A11 (gene 1579) = experiment: LTEA_HepaRG_CYP4A11: Life Technologies and Expression Analysis (LTEA) Assay for CYP4A11 using HepaRG (AID 2283486)
How it was run: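 HepaRG, 48 h chem exposure, 8 conc (100 uM top, half-log), 0.5% DMSO vehicle; qRT-PCR readout, housekeeping-gene normalized; bidirectional curve fit vs DMSO baseline.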

[1] = read-out: Cytochrome P450 3A4 (Homo sapiens) (UniProt P08684); experiment: LTEA_HepaRG_CYP3A4: Life Technologies and Expression Analysis (LTEA) Assay for CYP3A4 using HepaRG (AID 2283487)
How it was run: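 Differentiated HepaRG cells, plated 48 h, then dosed 48 h in serum-free induction medium with 0.5% DMSO, 8 half-log concentrations up to 100 uM, duplicate. CYP3A4 mRNA by qRT-PCR, normalized to ACTB/GAPDH/POLR2A; bidirectional fit versus DMSO.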

[2] = read-out: DNA damage-inducible transcript 3 (DDIT3), DDIT3 (gene 1649); experiment: LTEA_HepaRG_DDIT3: Life Technologies and Expression Analysis (LTEA) Assay for DNA damage-inducible transcript 3 (DDIT3) using HepaRG (AID 2283488)
How it was run: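 qRT-PCR readout (Fluidigm TaqMan), housekeeping-normalized to ACTB, GAPDH, POLR2A. HepaRG cells, 48 h exposure, 8-point half-log series from 100 uM in 0.5% DMSO, duplicates. Gain or loss of signal fitted against DMSO baseline.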

[3] = read-out: Pro-epidermal growth factor (Homo sapiens) (UniProt P01133); experiment: LTEA_HepaRG_EGF: Life Technologies and Expression Analysis (LTEA) Assay for Epidermal growth factor (EGF) using HepaRG (AID 2283489)
How it was run: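 HepaRG, 48 h dosing, 100 uM top, half-log x8, 0.5% DMSO. Readout: TaqMan qRT-PCR (Fluidigm array), housekeeping-normalized. Gain or loss of signal fit vs DMSO.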

[4] = read-out: Early growth response protein 1 (EGR1) transcription factor, EGR1 (gene 1958); experiment: LTEA_HepaRG_EGR1: Life Technologies and Expression Analysis (LTEA) Assay for Early growth response protein 1 (EGR1) transcription factor using HepaRG (AID 2283490)
How it was run: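 HepaRG, 48 h exposure, 8-pt half-log series from 100 uM, 0.5% DMSO vehicle; EGR1 transcript by TaqMan qRT-PCR (Fluidigm array), housekeeping-normalized; bidirectional fit relative to DMSO baseline.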

[5] = read-out: Ezrin (EZR), EZR (gene 7430); experiment: LTEA_HepaRG_EZR: Life Technologies and Expression Analysis (LTEA) Assay for Ezrin (EZR) using HepaRG (AID 2283491)
How it was run: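 EZR transcript levels came from Fluidigm qRT-PCR and were normalized to three housekeeping genes after 48 h chemical exposure of HepaRG cells. Dosing used an 8-point half-log series with a 100 uM top concentration in 0.5% DMSO, tested in duplicate; both directions were fitted versus vehicle.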

[6] = read-out: Cytochrome P450 3A7 (Homo sapiens) (UniProt P24462); experiment: LTEA_HepaRG_CYP3A7: Life Technologies and Expression Analysis (LTEA) Assay for CYP3A7 using HepaRG (AID 2283492)
How it was run: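 Human HepaRG liver cells, 48 h post-plating, switched to serum-free induction medium and exposed in duplicate for 48 h. Dosing: 100 uM top, half-log dilutions, 8 points, 0.5% DMSO vehicle. Read-out: CYP3A7 mRNA, gain or loss fitted against DMSO baseline.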

[7] = read-out: Fatty Acid-Binding Protein 1 (FABP1), FABP1 (gene 2168); experiment: LTEA_HepaRG_FABP1: Life Technologies and Expression Analysis (LTEA) Assay for Fatty Acid-Binding Protein 1 (FABP1) using HepaRG (AID 2283494)
How it was run: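 qRT-PCR readout of FABP1 transcript (normalized to three housekeeping genes) after 48 h chemical exposure of HepaRG cells; eight concentrations, half-log steps, max 100 uM, 0.5% DMSO vehicle; gain or loss fitted relative to DMSO baseline.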

[8] = read-out: Cytochrome P450 4A22 (Homo sapiens) (UniProt Q5TCH4); experiment: LTEA_HepaRG_CYP4A22: Life Technologies and Expression Analysis (LTEA) Assay for Cytochrome P450 4A22 (CYP4A22) using HepaRG (AID 2283495)
How it was run: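 Readout is CYP4A22 transcript induction or loss, quantified by qRT-PCR and normalized to ACTB, GAPDH and POLR2A. Human HepaRG cells receive test chemicals for 48 h at eight half-log concentrations from 100 uM in 0.5% DMSO.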

[9] = read-out: Cytochrome P450 7A1 (Homo sapiens) (UniProt P22680); experiment: LTEA_HepaRG_CYP7A1: Life Technologies and Expression Analysis (LTEA) Assay for Cytochrome P450 7A1 (CYP7A1) using HepaRG (AID 2283496)
How it was run: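 Using 0.5% DMSO as vehicle and baseline, chemicals were tested in duplicate over an 8-point range from 100 uM on HepaRG cells for 48 h; qRT-PCR signals were normalised to ACTB, GAPDH and POLR2A.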

[10] = read-out: Glutathione S-Transferase (GSTA2), GSTA2 (gene 2939); experiment: LTEA_HepaRG_GSTA2: Life Technologies and Expression Analysis (LTEA) Assay for Glutathione S-Transferase (GSTA2) using HepaRG (AID 2283497)
How it was run: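 qRT-PCR readout of GSTA2 transcript, normalized to three housekeeping genes, fitted bidirectionally against 0.5% DMSO baseline. Differentiated HepaRG cells received compound for 48 h at 8 concentrations (top 100 uM, half-log steps).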

[11] = read-out: growth arrest and DNA damage 45 (GADD45G), GADD45G (gene 10912); experiment: LTEA_HepaRG_GADD45G: Life Technologies and Expression Analysis (LTEA) Assay for growth arrest and DNA damage 45 (GADD45G) using HepaRG (AID 2283499)
How it was run: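 Gain or loss of GADD45G mRNA, quantified by TaqMan qRT-PCR against three housekeeping genes, is fitted in both directions relative to 0.5% DMSO. Human HepaRG cultures receive test chemical for 48 h at up to 100 uM.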

[12] = read-out: Glutamate-cysteine ligase regulatory (GCLM), GCLM (gene 2730); experiment: LTEA_HepaRG_GCLM: Life Technologies and Expression Analysis (LTEA) Assay for Glutamate-cysteine ligase regulatory (GCLM) using HepaRG (AID 2283500)
How it was run: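 HepaRG, 48 h dosing, 100 uM top, half-log x8, 0.5% DMSO vehicle. Readout: GCLM mRNA by TaqMan qRT-PCR, housekeeping-normalized (ACTB/GAPDH/POLR2A). Curves fit bidirectionally vs DMSO baseline.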

[13] = read-out: Glutathione S-transferase M3 (GSTM3), GSTM3 (gene 2947); experiment: LTEA_HepaRG_GSTM3: Life Technologies and Expression Analysis (LTEA) Assay for Glutathione S-transferase M3 (GSTM3) using HepaRG (AID 2283501)
How it was run: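 HepaRG, plated 48 h, then serum-free induction medium; test chemical 48 h, duplicate; 100 uM top, half-log x8, 0.5% DMSO. Read-out: GSTM3 mRNA (TaqMan qRT-PCR, Fluidigm array). Bidirectional fit vs DMSO.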

[14] = read-out: Heat shock 70 kDa protein 1 (HSPA1A), gene 3303; experiment: LTEA_HepaRG_HSPA1A: Life Technologies and Expression Analysis (LTEA) Assay for Heat shock 70 kDa protein 1 (HSPA1A) using HepaRG (AID 2283502)
How it was run: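 HepaRG, 48 h exposure, 8-pt half-log CRC from 100 uM in 0.5% DMSO, duplicates. Readout: TaqMan qRT-PCR of HSPA1A mRNA, housekeeping-normalized (ACTB/GAPDH/POLR2A). Bidirectional fit vs 0.5% DMSO baseline.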

[15] = read-out: Hypoxia-inducible factor 1-alpha (Homo sapiens) (UniProt Q16665); experiment: LTEA_HepaRG_HIF1A: Life Technologies and Expression Analysis (LTEA) Assay for Hypoxia-inducible factor 1 (HIF1A) Trancription factor using HepaRG (AID 2283503)
How it was run: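 Gain- or loss-of-signal HIF1A mRNA changes are fitted against a DMSO baseline. HepaRG cultures receive eight concentrations, highest 100 uM, for 48 h in serum-free induction medium with 0.5% DMSO.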

CYP3A5 (gene 1577) = experiment: LTEA_HepaRG_CYP3A5: Life Technologies and Expression Analysis (LTEA) Assay for CYP3A5 using HepaRG (AID 2283493)
How it was run: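 qRT-PCR read-out: CYP3A5 transcript in HepaRG lysates, housekeeping-normalized (ACTB/GAPDH/POLR2A), fitted bidirectionally against 0.5% DMSO baseline. Exposure 48 h, eight half-log concentrations up to 100 uM, duplicates.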

[16] = read-out: Glutamate-cysteine ligase catalytic (GCLC), GCLC (gene 2729); experiment: LTEA_HepaRG_GCLC: Life Technologies and Expression Analysis (LTEA) Assay for Glutamate-cysteine ligase catalytic (GCLC) using HepaRG (AID 2283498)
How it was run: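 HepaRG, 48 h exposure, 8-pt half-log series from 100 uM, 0.5% DMSO vehicle; TaqMan qRT-PCR for GCLC mRNA, housekeeping-normalized; bidirectional curve fit vs DMSO baseline.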

Measured: AC50

Cytochrome P450 3A4 (Homo sapiens), sequence (P08684 whole entry, looked up): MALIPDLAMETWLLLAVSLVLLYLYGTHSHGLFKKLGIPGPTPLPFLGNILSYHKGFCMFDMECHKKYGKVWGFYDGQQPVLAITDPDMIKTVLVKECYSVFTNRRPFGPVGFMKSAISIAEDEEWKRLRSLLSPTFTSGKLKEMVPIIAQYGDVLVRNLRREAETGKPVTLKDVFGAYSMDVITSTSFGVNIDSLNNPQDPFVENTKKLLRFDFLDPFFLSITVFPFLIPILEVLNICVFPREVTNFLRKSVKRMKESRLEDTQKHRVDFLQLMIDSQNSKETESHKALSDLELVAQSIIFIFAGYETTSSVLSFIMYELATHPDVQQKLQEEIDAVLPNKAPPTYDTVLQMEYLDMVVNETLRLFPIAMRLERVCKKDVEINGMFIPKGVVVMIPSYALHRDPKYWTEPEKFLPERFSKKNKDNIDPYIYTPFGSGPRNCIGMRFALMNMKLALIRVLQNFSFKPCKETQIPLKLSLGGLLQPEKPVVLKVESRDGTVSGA
Cytochrome P450 3A7 (Homo sapiens), sequence (P24462 whole entry, looked up): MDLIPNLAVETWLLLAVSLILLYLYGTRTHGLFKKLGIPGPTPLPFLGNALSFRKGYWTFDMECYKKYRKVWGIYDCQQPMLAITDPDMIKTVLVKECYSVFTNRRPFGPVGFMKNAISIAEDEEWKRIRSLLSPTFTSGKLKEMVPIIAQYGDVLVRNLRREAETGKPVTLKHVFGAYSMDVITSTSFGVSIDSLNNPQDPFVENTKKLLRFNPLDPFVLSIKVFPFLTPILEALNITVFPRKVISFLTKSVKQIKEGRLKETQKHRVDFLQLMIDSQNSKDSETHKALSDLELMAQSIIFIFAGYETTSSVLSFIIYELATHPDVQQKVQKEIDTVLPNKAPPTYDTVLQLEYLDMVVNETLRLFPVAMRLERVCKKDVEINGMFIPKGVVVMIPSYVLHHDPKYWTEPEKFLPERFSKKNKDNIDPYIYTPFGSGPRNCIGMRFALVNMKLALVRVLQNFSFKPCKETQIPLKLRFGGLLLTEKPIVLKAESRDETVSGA
Hypoxia-inducible factor 1-alpha (Homo sapiens), sequence (Q16665 whole entry, looked up): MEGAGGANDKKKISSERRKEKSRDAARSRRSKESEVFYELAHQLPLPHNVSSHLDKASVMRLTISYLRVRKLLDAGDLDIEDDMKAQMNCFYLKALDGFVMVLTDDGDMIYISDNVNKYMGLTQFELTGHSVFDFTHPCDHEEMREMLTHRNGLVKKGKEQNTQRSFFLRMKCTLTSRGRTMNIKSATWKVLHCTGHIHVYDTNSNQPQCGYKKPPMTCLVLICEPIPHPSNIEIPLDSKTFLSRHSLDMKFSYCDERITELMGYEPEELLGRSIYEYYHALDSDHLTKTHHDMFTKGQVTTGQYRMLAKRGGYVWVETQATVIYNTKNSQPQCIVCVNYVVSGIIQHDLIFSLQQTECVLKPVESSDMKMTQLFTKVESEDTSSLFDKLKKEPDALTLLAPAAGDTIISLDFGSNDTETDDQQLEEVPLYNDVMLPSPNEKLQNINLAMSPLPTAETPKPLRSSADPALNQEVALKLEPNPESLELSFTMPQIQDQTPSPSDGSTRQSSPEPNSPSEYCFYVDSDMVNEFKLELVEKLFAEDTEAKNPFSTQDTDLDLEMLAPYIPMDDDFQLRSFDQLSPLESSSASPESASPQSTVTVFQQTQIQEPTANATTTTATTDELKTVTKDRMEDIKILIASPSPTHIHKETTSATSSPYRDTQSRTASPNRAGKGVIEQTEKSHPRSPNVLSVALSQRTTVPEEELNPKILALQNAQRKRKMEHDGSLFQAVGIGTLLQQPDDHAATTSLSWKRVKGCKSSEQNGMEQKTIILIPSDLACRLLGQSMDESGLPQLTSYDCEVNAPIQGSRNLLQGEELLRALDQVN

S=C([S-])NCCNC(=S)[S-].[Mn+2]
active: CYP2C9 (gene 1559) 2.23 µM | CYP2E1 (gene 1571) 3.82 µM | CYP4A11 (gene 1579) 3.33 µM | [1] 3.36 µM | [2] 6.1 µM | [3] 5.3 µM | [4] 6.62 µM | [6] 3.49 µM | [7] 3.58 µM | [8] 3.6 µM | [9] 4.73 µM | [10] 2.38 µM | [11] 4.33 µM | [12] 8.92 µM | [13] 1.88 µM | [15] 3.12 µM
inactive: [5] | [14]

CCOC(=O)NCCOc1ccc(Oc2ccccc2)cc1
active: CYP2C9 (gene 1559) 80 µM | CYP2E1 (gene 1571) 83.8 µM | CYP4A11 (gene 1579) 84.1 µM | [1] 87.8 µM | [2] 89 µM | CYP3A5 (gene 1577) 84.8 µM | [7] 79.1 µM | [8] 83.2 µM | [9] 83.9 µM | [10] 88.5 µM | [11] 73.5 µM | [12] 82.4 µM
inactive: [3] | [4] | [5] | [6] | [13] | [14] | [15]

O=C(O)C1(C(=O)Nc2ccc(Cl)cc2Cl)CC1
inactive: [2] | [5] | [12] | [13] | [14]
active: CYP2C9 (gene 1559) 71.9 µM | CYP2E1 (gene 1571) 63.5 µM | CYP4A11 (gene 1579) 84.8 µM | [1] 75.4 µM | [3] 31.6 µM | [4] 50 µM | [6] 91 µM | [7] 77.5 µM | [8] 80.7 µM | [9] 77.8 µM | [10] 48.8 µM | [16] 50 µM | [11] 90.1 µM | [15] 50 µM
